Results: PubChem BioAssay (NCI)
This is part of a sample that, as a whole, favours compounds with a hit. Of some 79,000 tested, about 15% had one in any assay. Calls of active or inactive are those of the source. No stated cut-off is given here; in the data, active means growth inhibition above about 70%; inactive means the rest.

Key:
[1] = NCI Yeast Anticancer Drug Screen. Data for the rad50 strain (AID 155);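 further: 0% = growth of vehicle-only cultures of the same strain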; conditions: S. cerevisiae rad50 strain growth inhibition; at 50.0 µM; active compounds read high
Method in brief: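 Relative growth inhibition (compound vs vehicle) was measured in yeast with a defined repair-gene alteration.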

[2] = NCI Yeast Anticancer Drug Screen. Data for the mec2-1 strain (AID 157); conditions: S. cerevisiae mec2-1 strain, at 50.0 µM, active compounds read high
Method in brief: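 Strain: mec2-1 (DNA repair/cell cycle alteration). Compound exposure, then growth measured; inhibition expressed relative to vehicle.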

[3] = NCI Yeast Anticancer Drug Screen. Data for the sgs1 mgt1 strain (AID 161);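 further: 0% = growth of cultures given vehicle only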; conditions: S. cerevisiae sgs1 mgt1 strain, at 50.0 µM, active compounds read high
Method in brief: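 Read-out: growth inhibition vs vehicle controls. Cells: mutant yeast strain deficient in DNA damage repair.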

[4] = NCI Yeast Anticancer Drug Screen. Data for the cln2 rad14 strain (AID 165);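 further: 0% = growth equal to vehicle treated cultures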; conditions: S. cerevisiae cln2 rad14 strain, at 50.0 µM, active compounds read high
Method in brief: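 Compounds are applied to the cln2 rad14 yeast strain, and growth is then compared with that of vehicle-treated cultures to give inhibition.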

[5] = NCI Yeast Anticancer Drug Screen. Data for the bub3 strain (AID 167); conditions: S. cerevisiae bub3 mutant strain, at 50.0 µM, active compounds read high
Method in brief: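 Screening used yeast with an engineered genetic alteration affecting cell cycle control. Compound-exposed cultures were compared with vehicle cultures, and reduced growth was taken as inhibition.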

[6] = NCI Yeast Anticancer Drug Screen. Data for the mlh1 rad18 strain (AID 175); conditions: S. cerevisiae mlh1 rad18 strain growth inhibition; at 50.0 µM; active compounds read high
Method in brief: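 Read-out is yeast growth inhibition, calculated against vehicle-only controls. The compound was applied to a strain engineered with DNA damage repair alterations.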

Measured: growth inhibition

CC(=O)N/C(=C/c1ccccc1)C(=O)NC(C)(C)C
inactive: [1] -13.1% | [2] -6.15% | [3] -9.85% | [4] -4.25% | [5] 1.2% | [6] 0.05%

NC(=O)c1nnn(-c2ccccc2)n1
inactive: [1] -9.75% | [2] -8.9% | [3] -10% | [4] -12.3% | [5] -5.75% | [6] -12.7%

NC(=O)SCC(=O)Nc1ccccc1O
inactive: [1] 14.6% | [2] -27.4% | [3] 2.25% | [4] 0.05% | [5] 0.85% | [6] -9.5%

Cc1ccnc(NC(=O)Nc2ccc(C)cc2[N+](=O)[O-])c1
inactive: [1] 18.4% | [2] 26.7% | [3] 20.4% | [4] 8.35% | [5] 18.1% | [6] 24%

NC(=O)O/N=C/c1ccc(Cl)cc1
inactive: [1] 2.8% | [2] -16.8% | [3] -13.1% | [4] 10.3% | [5] 17.1% | [6] 9.8%

CC1C=C(Br)C(=O)C(n2cnc3c(=O)n(C)c(=O)n(C)c32)O1 (configuration not stated)
inactive: [1] 24.1% | [2] 13.5% | [3] 18.8% | [4] 8% | [5] 10.9% | [6] 34%

CCCOc1ccc(C(=O)C(C(c2ccccc2)N2CCOCC2)N2CCOCC2)cc1 (configuration not stated)
inactive: [1] -71.2% | [2] 22.5% | [3] 21% | [4] 36.7% | [5] 35.8% | [6] 54%

Cc1ccccc1NC(=S)NN
inactive: [1] 22.2% | [2] 14.7% | [3] 14.1% | [4] 16.6% | [5] 11.9% | [6] 12.3%

O=C(Nc1ccc(Br)cc1)C(=O)C(C(=O)c1ccc(Cl)c(Cl)c1)C1OC(=O)c2ccccc21 (configuration not stated)
inactive: [1] 59.1% | [2] 42.5% | [3] 36.6% | [4] 64.5% | [5] 47.3% | [6] 36.7%

CCNC(=S)NCC
inactive: [1] -11.2% | [2] -28.8% | [3] 20.6% | [4] 6.7% | [5] 0.4% | [6] 17.5%

C=C(c1ccc(OC)cc1)c1cc(C(C)(C)C)c(O)c(C(C)(C)C)c1
inactive: [1] -4.45% | [2] -1.75% | [3] -17.9% | [4] 51.8% | [5] -4.65% | [6] 0.35%

CC(C(c1ccccc1)C(Br)C(=O)c1ccccc1)[N+](=O)[O-] (configuration not stated)
active: [1] 96.5% | [2] 93.2% | [3] 95% | [4] 87.3% | [5] 96.5% | [6] 94.7%

CSc1cc(=O)n(C2OC(CO)C(O)C2O)c(=O)[nH]1 (configuration not stated)
inactive: [1] 9.05% | [2] -5.35% | [3] 17.6% | [4] -14.9% | [5] 10.1% | [6] 25.7%

COC(=O)c1ccc(/C=C2\N=C(C)OC2=O)cc1
inactive: [1] -17.9% | [2] -28.6% | [3] 0.6% | [4] 12.2% | [5] -22.8% | [6] -17.9%

N#C/C(=C\c1ccccc1)c1cccc(Br)c1
inactive: [1] 3.9% | [2] -6.1% | [3] 17.4% | [4] -22.9% | [5] 48.1% | [6] -1%

COc1ccc(COCc2ccc(OC)cc2)cc1
inactive: [1] 4.55% | [2] -10.6% | [3] 8.7% | [4] -66.5% | [5] 13.8% | [6] 12.7%

CCCCCCCCCCCCCCCCOc1ccc(OCCCCCCCCCCCCCCC)cc1
inactive: [1] 42.2% | [2] -8.2% | [3] 31.6% | [4] -24.7% | [5] 5.35% | [6] -1.1%

CCCCNS(=O)(=O)c1n[nH]c(=O)[nH]c1=O
inactive: [1] -27.1% | [2] -10.1% | [3] -37.9% | [4] -12.4% | [5] -38% | [6] -19.2%

Oc1c(Br)cc(Br)cc1/C=N/N=C/c1cc(Br)cc(Br)c1O
inactive: [1] -6.7% | [2] -20% | [3] -15.9% | [4] 0.2% | [5] -8.5% | [6] 7.5%

O=C(NC1CCCCC1)Oc1ccc(Cl)cc1Cl
inactive: [1] 4.8% | [2] 23.9% | [3] 28.2% | [4] -8.45% | [5] 35.6% | [6] 31.9%

CO/[N+]([O-])=C\C(=O)N/C=C/C(=O)O
inactive: [1] 19.1% | [2] 5.85% | [3] 7.3% | [4] 18.7% | [5] 23.6% | [6] 15.2%

COC(=O)[CH2][Ge]([c]1ccccc1)[c]1ccccc1.COC(=O)[CH2][Ge]([c]1ccccc1)[c]1ccccc1
inactive: [1] 15.8% | [2] 9.15% | [3] 37.3% | [4] -5% | [5] -12.2% | [6] -8.3%

O=C(CCCCCC(=O)NO)NO
inactive: [1] -0.8% | [2] -6.05% | [3] -7.2% | [4] -20.3% | [5] -9.4% | [6] -1.55%

O=C(O)/C=C/SCc1ccccc1
inactive: [1] 10.2% | [2] -13.2% | [3] 0.8% | [4] -4.3% | [5] 1.4% | [6] -3.05%

N#CC1C(=O)NC(=S)NC1c1ccc2c(c1)CCC2 (configuration not stated)
inactive: [1] -12.9% | [2] -6.7% | [3] -22.9% | [4] -18.8% | [5] -7.15% | [6] 4.1%

O=C1NC(=O)C(Cc2ccco2)N1 (configuration not stated)
inactive: [1] 10.8% | [2] 6.7% | [3] -7.85% | [4] -20.6% | [5] -35.5% | [6] -5.2%

COc1ccc(/C(=N\NC(=O)NN)C(c2ccc(OC)cc2)C2(O)C(=O)Nc3c(Cl)cc(Cl)cc32)cc1 (configuration not stated)
inactive: [1] 6.2% | [2] -7.75% | [3] -57% | [4] -16.8% | [5] 8.6% | [6] -10.2%

CCC(CC)C(=O)OCCCC1CCCO1 (configuration not stated)
inactive: [1] 12.9% | [2] 2.9% | [3] 7.9% | [4] -3.25% | [5] -3.95% | [6] 0.6%

O=C1CCC(CC2CCCCC2)CC1
inactive: [1] -6.7% | [2] -3.95% | [3] -2.8% | [4] -58.6% | [5] -17.7% | [6] -12.2%

COc1ccccc1N=Nc1c(C)nc(N)nc1-c1ccccc1
inactive: [1] 23.1% | [2] 10.4% | [3] 25.9% | [4] 7.9% | [5] 4.6% | [6] 23.6%

O=S(=O)(O)C(Nc1ccc(Cl)cc1)c1ccccc1 (configuration not stated)
inactive: [1] 0.15% | [2] 6.2% | [3] 4.6% | [4] 12.5% | [5] 11.2% | [6] 10.3%

O=c1cc(O)nc2cn[nH]n12
inactive: [1] 4.8% | [2] -22.4% | [3] 7.65% | [4] 13.4% | [5] -3.45% | [6] 1.6%

NC1=NS(=O)(=O)Nc2nc(-c3ccc([N+](=O)[O-])cc3)[nH]c21
inactive: [1] -43% | [2] -45.8% | [3] -53% | [4] -22.4% | [5] -38.2% | [6] -45%

Cc1csc2nc(-c3ccncc3)cn12
inactive: [1] 10.7% | [2] 10.1% | [3] -14% | [4] 1.4% | [5] 37.1% | [6] 23.1%

COC(=O)C(/C(=N\O)C(=O)Nc1cccc(Cl)c1C)c1cnc2ccccc2n1 (configuration not stated)
inactive: [1] 14.5% | [2] -11.1% | [3] 8.75% | [4] 23.5% | [5] -0.2% | [6] 12.5%

c1ccc2c(c1)NC1C3(CCC4CCCCC241)SCCS3 (configuration not stated)
inactive: [1] 9.45% | [2] 2.3% | [3] 6.8% | [4] 8.8% | [5] -2.1% | [6] -1.15%

CCOC(=O)c1ccc[n+]([O-])c1
inactive: [1] -2.35% | [2] -9.95% | [3] -18.6% | [4] -107% | [5] -13.2% | [6] -10.8%

CC(=O)O[C@]12CCCCCC1C1(O)C(O)CCC[C@H]12 (some centres not stated)
inactive: [1] -29.4% | [2] -19.9% | [3] -54.8% | [4] 17.6% | [5] -26.1% | [6] -47.3%

COc1ccc(C2SCC(=O)N2NC(=O)c2ccc(NC(C)=O)cc2)cc1 (configuration not stated)
inactive: [1] -50% | [2] -49.5% | [3] -62.5% | [4] -8.9% | [5] -21.7% | [6] -61.5%

CCN(CC)c1ccc(N=C2C=CC(=O)C(NC(C)=O)=C2)c(C)c1
inactive: [1] -13.2% | [2] -24.8% | [3] 29.2% | [4] -8.15% | [5] 14.1% | [6] 13.3%

CCOCCOCCOCc1nc(C#N)c(N)o1
inactive: [1] -35.6% | [2] -23.3% | [3] -27.8% | [4] -14.8% | [5] -30.5% | [6] -63.4%

COc1cccc(N2C(=O)/C(=C/c3ccc(N(CCC#N)CCC#N)cc3)N=C2c2cc([N+](=O)[O-])ccc2Cl)c1
inactive: [1] 7.9% | [2] 27.9% | [3] 40.8% | [4] 32% | [5] 32.1% | [6] 28.9%
